Measured values published in PubChem BioAssay (EPA / NIEHS).
Active and inactive are the calls of the source. The calls were made as follows: active = hit-call score of the fitted dose curve at least 0.9, where 1 is the maximum; inactive = score below 0.9.

What follows are compounds tested on Interferon-inducible T-cell alpha chemoattractant (ITAC), CXCL11 (gene 6373) (assay: BSK_hDFCGF_ITAC: BioMAP Diversity Plus: hDFCGF Assay for Interferon-inducible T-cell alpha chemoattractant (ITAC) Biomarker Activity (AID 2284251)). Conditions: primary human foreskin fibroblasts.
Method: BSK_hDFCGF is a cell-based, multiplexed-readout assay that uses foreskin fibroblast, a human skin primary cell, with measurements taken at 24 hours after chemical dosing in a 96-well plate.BSK_hDFCGF_ITAC is an assay component measured in the BSK_hDFCGF assay. It measures I-TAC antibody related to regulation of gene expression using ELISA technology.Data from the assay component BSK_hDFCGF_ITAC was analyzed at the endpoint, BSK_hDFCGF_ITAC, in the positive analysis fitting direction relative to DMSO as the negative control and baseline of activity. Using a type of binding reporter, gain or loss-of-signal activity can be used to understand protein changes. To generalize the intended target to other relatable targets, this assay endpoint is annotated to the 'cytokine' intended target family, where the subfamily is 'chemotactic factor'.
The levels of cell surface (or secreted, indicated by the prefix "s") biomarker endpoints were measured by ELISA. Overt cytotoxicity to cells in confluent adherent cultures (all systems other than the BT system) was assessed by measuring total protein levels using sulforhodamine B (SRB) staining in parallel cultures at the time of biomarker measurements, indicated as SRB endpoints. For proliferation assays for adherent cell types, individual cell types are cultured at sub-confluence and relative cell numbers quantified by SRB staining at time points optimized for each system (48 h: 3C and CASM3C systems; 72 h: BT and HDF3CGF systems; 96 h: SAg system). SRB was performed by staining cells with 0.1% SRB after fixation with 10% TCA and reading wells at 560 nm.Viability and proliferation of PBMC (T cells) was quantified by Alamar Blue reduction for the SAg and BT systems. For PBMC viability (referred to as PBMC Cytotoxicity within the assay endpoint names), cells were plated (75,000/well in a 96-well plate) and then chemical samples added for 1 h before addition of activators, SEB and TSST-1 (20 ng/mL final concentration each). Cells were incubated for 90 h. Then, Alamar Blue (20 uL/well) (Invitrogen, Cat DAL1100) was added for 6 h, and the plates were read with a fluorescence microplate reader at 546/580 nm (excitation/emission). For PBMC proliferation, cells were plated and activated as above but incubated for only 16 h prior to addition of Alamar Blue. Plates were read after 6 h.

With `NCCNCCN` as the compound, how does the outcome read?
The outcome was “inactive”.

How did the outcome turn out when `COc1cc(C=O)ccc1OC(=O)C(C)C` was run?
Its outcome is “inactive”.

Which outcome does the source give for `CC(=O)[C@H]1CC[C@H]2[C@@H]3CC=C4C[C@@H](O)CC[C@]4(C)[C@H]3CC[C@]12C` here?
Its outcome is “inactive”.

With `OC1OC[C@@H](O)[C@H](O)[C@H]1O` (some centres not stated) as the compound, how does the outcome read?
Its outcome is “inactive”.

Which outcome does the source give for `OC[C@H]1O[C@H](O[C@]2(CCl)O[C@H](CCl)[C@@H](O)[C@@H]2O)[C@H](O)[C@@H](O)[C@H]1Cl` here?
Its outcome is “inactive”.

`CC[Si](OC(C)=O)(OC(C)=O)OC(C)=O` was tested. Which outcome did it give?
The outcome was “inactive”.

For `CC(=O)OCCC(C)CC(C)(C)C` (configuration not stated), which outcome is on record?
The outcome was “inactive”.

With `Nc1cc([N+](=O)[O-])ccc1O` as the compound, how does the outcome read?
Its outcome is “inactive”.

With `C[C@H]1C[C@@H]2[C@H]([C@@H](O)C[C@@]3(C)[C@H]2CC[C@]3(O)C(=O)CO)[C@@]2(C)C=CC(=O)C=C12` as the compound, how does the outcome read?
The outcome was “inactive”.

For `C=CCOC(=O)CCC1CCCCC1`, which outcome is on record?
Its outcome is “inactive”.

How did the outcome turn out when `CCC(=O)OCc1ccccc1` was run?
Its outcome is “inactive”.

`Cc1cc(C2(c3cc(C)c(O)cc3C)OS(=O)(=O)c3ccccc32)c(C)cc1O` was tested. Which outcome did it give?
The outcome was “inactive”.
